Assay outcomes from PubChem BioAssay.
KCNQ2 inh – KCNQ2 (rat) channel inhibition; O88943; CHO-K1 KCNQ2, FluxOR thallium flux, 20 min; active compounds read low; B-score at 10 µM; 310,000 tested, 1.1% active; AID 2156;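 active = fluorescence ratio B-score at most minus 3 library SDs, with starting brightness B-score within 2 library SDs, cut at about -5.5 in these data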
KCNQ2 enhance – KCNQ2 (rat) channel potentiation | O88943 | CHO-K1 KCNQ2, FluxOR thallium flux fluorescence; active compounds read high | B-score at 10 µM | 310,000 tested, 0.54% active;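 active = fluorescence ratio B-score at least 3 SD of library B-scores, with initial fluorescence B-score within 3 of them, cut at about 5.3 in these data; same plate scores as AID 2156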;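 also: B-score of peak minus minimum over baseline fluorescence ratio after K+ and Tl+ stimulus; positive B-score means potentiation of KCNQ2 with more thallium influx and brighter signal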
Kir21 confirm – confirmation of mouse Kir2.1 potassium channel inhibitors; shares compounds with KCNQ2 enhance; Kir2.1-expressing cells, FluxOR thallium flux fluorescence; active compounds read low; Tl flux remaining, % of negative control (active compounds read low), % at 10 µM; 2,300 tested, 41% active;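 active = Primary-screen hit whose thallium flux fell at least 3 control SD below untreated wells in both duplicates, with normal baseline fluorescence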;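 also: 0% = blank wells without stimulus and 100% = stimulated no-compound controls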
Target sequence (P35561 whole entry, looked up): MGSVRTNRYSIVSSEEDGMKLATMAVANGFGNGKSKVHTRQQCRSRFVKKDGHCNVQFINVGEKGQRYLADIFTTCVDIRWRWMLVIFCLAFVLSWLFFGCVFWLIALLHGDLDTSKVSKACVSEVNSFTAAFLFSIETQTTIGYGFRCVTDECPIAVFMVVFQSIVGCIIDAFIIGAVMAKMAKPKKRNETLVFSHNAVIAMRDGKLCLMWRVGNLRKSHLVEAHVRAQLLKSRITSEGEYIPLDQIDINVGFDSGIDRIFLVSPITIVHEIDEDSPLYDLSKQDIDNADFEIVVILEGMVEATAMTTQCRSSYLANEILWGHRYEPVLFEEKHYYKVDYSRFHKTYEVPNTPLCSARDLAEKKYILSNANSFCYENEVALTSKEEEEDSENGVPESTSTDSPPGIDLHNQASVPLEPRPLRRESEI
HEK293 ctr – counter-screen for Kir2.1 inhibitors: effect in parental HEK293 cells. shares compounds with KCNQ2 enhance. FluxOR thallium flux fluorescence; 0% = unstimulated blank wells. FluxOR signal as % of negative control (100 = no effect), % at 10 µM. 2,300 tested, 19% active. AID 2105;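 active = dye signal at least 3 control SD above or below untreated wells in both duplicates, raw fluorescence within 3, either direction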;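 also: percent is based on the flux ratio of peak minus minimum fluorescence over baseline F0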
CHO-K1 Tl ctr – alters thallium flux in parental CHO-K1 cells, KCNQ2 counter-screen. AID 2282. FluxOR thallium flux fluorescence; zero = vehicle mean+3SD, 100% = vehicle-minus-blank window. activity increase over 3SD of controls, % at 10 µM. shares compounds with KCNQ2 enhance. 1,200 tested, 43% active;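 active = signal rise of at least 3 SD above the untreated control mean, in both duplicate wells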;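 also: counter screen of KCNQ2 potentiator hits so any rise reflects channel-independent effects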
KCNQ1 sel pot – tests whether KCNQ2 potentiators also act on human KCNQ1 | activation over 3SD threshold, % at 10 µM | AID 2283 | 1,200 tested, 28% active | CHO KCNQ1 stable, FluxOR thallium flux fluorescence; beyond 3SD, as % of vehicle-control signal | shares compounds with KCNQ2 enhance;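 active = fluorescence ratio rise of at least 3 SD of vehicle wells above their mean, in both replicate wells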;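 also: 0% = vehicle mean plus 3 SD and 100% = vehicle minus unstimulated blank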
KCNQ2 pot confirm – rat KCNQ2 channel potentiator confirmation; AID 2287; 1,200 tested, 68% active; potentiation, less the hit threshold, % at 10 µM; shares compounds with KCNQ2 enhance; CHO-KCNQ2 cells, FluxOR thallium flux fluorescence;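 active = fluorescence ratio rising 3 SD or more over the vehicle control mean in both replicates, plus primary screen hit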;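 also: peak minus minimum thallium fluorescence divided by baseline after K/Tl stimulus; 0% = vehicle mean plus 3 SD and 100% = vehicle minus unstimulated blank difference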
Kir21 spec – mouse Kir2.1 off-target activity of KCNQ2 potentiators; shares compounds with KCNQ2 enhance; HEK293 Kir2.1, FluxOR thallium flux fluorescence; activity over 3SD threshold, % at 10 µM; 1,200 tested, 2% active;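 active = fluorescence ratio rise of at least 3 SD above the vehicle-control mean, seen in both replicates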;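 also: 0% = vehicle mean plus 3 SD and 100% = vehicle minus no-stimulus blank window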
KCNQ2 W236L MoA – potentiates the retigabine-insensitive rat KCNQ2 W236L mutant channel; shares compounds with KCNQ2 enhance; CHO KCNQ2-W236L, automated patch clamp current; current increase over 3SD of negative controls (%), active compounds read high, % at 25 µM; 940 tested, 10% active; AID 2558;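 active = current increase at least 3 SD of the untreated controls above them in both duplicate recordings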
The depositor's hits bear a star; ! = repeats disagree. In the library only some 1.6% were active in any assay of this set; here they are far more common.

Results for Cc1cccc(S(=O)(=O)N2CCCc3ccccc32)c1 ?
KCNQ2 inh: inactive; Kir21 confirm: inactive; HEK293 ctr: inactive

Results for O=C(CCc1nnc2n(Cc3ccccc3)c(=O)c3ccccc3n12)NCCN1CCOCC1 ?
KCNQ2 inh: inactive; KCNQ2 enhance: 0.71

Results for C=CCc1ccc(OCC(O)CN2CCc3ccccc3C2)c(OC)c1 (centres undefined) ?
KCNQ2 inh: inactive; Kir21 confirm: 30.5%*; HEK293 ctr: inactive

How did C/C(=N\NC(=S)NCCc1ccccc1)c1ccc(O)cc1O do in these assays?
KCNQ2 inh: inactive; KCNQ2 enhance: 0.01

How did O=C(c1ccco1)[C@@H]1[C@@H]2C(=O)N(c3ccccc3)C(=O)[C@@H]2C2c3ccccc3C=CN21 (some centres undefined) do in these assays?
KCNQ2 inh: inactive

Results for CC(/C=C1\SC(=S)N(NC(=O)c2ccc(C)cc2)C1=O)=C\c1ccccc1 ?
KCNQ2 inh: inactive; KCNQ2 enhance: 9.22*; Kir21 confirm: inactive; HEK293 ctr: inactive; CHO-K1 Tl ctr: -3.8; KCNQ1 sel pot: -10.1; KCNQ2 pot confirm: -20.1; Kir21 spec: -21.0

What do the screens show for `ON/C=N/C(=S)Nc1ncc(C(F)(F)F)cc1Cl`?
KCNQ2 inh: inactive; KCNQ2 enhance: 10.9*; Kir21 confirm: inactive; HEK293 ctr: 140.0%*; CHO-K1 Tl ctr: -1.2; KCNQ1 sel pot: -13.1; KCNQ2 pot confirm: 40.6*; Kir21 spec: -36.9; KCNQ2 W236L MoA: inactive

How did CC1=NN(C(=O)c2ccccc2)C(O)(c2ccc(Br)cc2)C1 (centres undefined) do in these assays?
KCNQ2 inh: inactive; KCNQ2 enhance: 1.08

What do the screens show for `COCCNC(=O)/C(C#N)=C/c1cccs1`?
KCNQ2 inh: inactive

What do the screens show for `CCN(CC)c1nc2c(c(=O)n(C)c(=O)n2C)n1CCCc1ccccc1`?
KCNQ2 inh: inactive

Results for CCCCn1c(-c2cccs2)nc2oc3ccccc3c(=O)c2c1=O ?
KCNQ2 inh: inactive; KCNQ2 enhance: 0.86

What do the screens show for `Cc1ccc(NC(=O)CSCC(=O)Nc2ccccc2C(=O)N2CCCCC2)cc1`?
KCNQ2 inh: inactive; KCNQ2 enhance: 0.38

Results for N#Cc1nc(Cc2cccc3ccccc23)oc1NCCCN1CCOCC1 ?
KCNQ2 inh: inactive; Kir21 confirm: 52.0%*; HEK293 ctr: inactive

Results for OC(CNCc1ccccc1F)COc1cccc2ccccc12 (centres undefined) ?
KCNQ2 inh: inactive; Kir21 confirm: 72.5%*; HEK293 ctr: inactive

How did CC(C)CCNC(=O)COc1cccc2c1OC(C)(C)C2 do in these assays?
KCNQ2 inh: inactive; KCNQ2 enhance: 0.68

What do the screens show for `CCOC(=O)CCNC(=O)N1CCCC(C(=O)c2cc(C)c(OC)c(C)c2)C1` (centres undefined)?
KCNQ2 inh: inactive; KCNQ2 enhance: 1.48

How did CC(NC(=O)CC1CCCCC1)c1ccccc1 (centres undefined) do in these assays?
KCNQ2 inh: inactive; KCNQ2 enhance: 5.3*; Kir21 confirm: inactive; HEK293 ctr: inactive; CHO-K1 Tl ctr: -0.8; KCNQ1 sel pot: -17.7; KCNQ2 pot confirm: 7.1*; Kir21 spec: -39.9; KCNQ2 W236L MoA: inactive

What do the screens show for `CCOC(=O)c1c(CSC(=N)N)n(-c2ccc(C)cc2)c2cc(Br)c(OC(C)=O)cc12`?
KCNQ2 inh: inactive; Kir21 confirm: 58.5%*; HEK293 ctr: inactive

How did O=C(O)CCC(=O)Nc1ccc(SSc2ccc(NC(=O)CCC(=O)O)cc2)cc1 do in these assays?
KCNQ2 inh: inactive

What do the screens show for `Cc1ccc(/C=C2/NC(=O)N(Cc3ccccc3F)C2=O)s1`?
KCNQ2 inh: inactive

What do the screens show for `COc1ccc(NC(=O)CSc2nnc(-c3ccoc3C)n2CCc2ccccc2)cc1`?
KCNQ2 inh: inactive

How did Cc1csc(NC(=O)CSc2nc(C(C)C)nc3ccccc23)n1 do in these assays?
KCNQ2 inh: inactive; KCNQ2 enhance: 6.23*; CHO-K1 Tl ctr: 17.5*; KCNQ1 sel pot: -28.6; KCNQ2 pot confirm: 1.0*; Kir21 spec: -69.8; KCNQ2 W236L MoA: inactive

Results for NS(=O)(=O)c1ccc(NC(=O)COC(=O)COc2cccc(C(F)(F)F)c2)cc1 ?
KCNQ2 inh: inactive

How did O=C(NC(=S)Nc1nc(-c2ccc([N+](=O)[O-])cc2)cs1)c1ccco1 do in these assays?
KCNQ2 inh: inactive; KCNQ2 enhance: 10.3*; Kir21 confirm: inactive; HEK293 ctr: 168.0%*; CHO-K1 Tl ctr: -6.6; KCNQ1 sel pot: 43.6*; KCNQ2 pot confirm: -7.1; Kir21 spec: -26.9

How did Cc1nc2ccccc2c(=O)n1/N=C/c1cccs1 do in these assays?
KCNQ2 inh: inactive

What do the screens show for `O=C(CCS(=O)(=O)c1ccc(F)cc1)N1CCOCC1`?
KCNQ2 inh: inactive

How did CCN(CCO)C(=O)c1ccc2nc(Cc3ccc(OC)cc3)oc2c1 do in these assays?
KCNQ2 inh: inactive; KCNQ2 enhance: 0.17

Results for Cc1cc(C(=O)CSc2ccc(F)cc2)cc(C)c1O ?
KCNQ2 inh: inactive; KCNQ2 enhance: 0.04

How did COc1ccc(C(=O)/C=C/Nc2ccc([N+](=O)[O-])cc2)cc1 do in these assays?
KCNQ2 inh: inactive

What do the screens show for `CCc1ccc(NC(=O)c2cccc(C(=O)Nc3ccc(CC)cc3)n2)cc1`?
KCNQ2 inh: inactive; KCNQ2 enhance: 0.46

Results for Cc1ccc(S(=O)(=O)N2CCCC2C(=O)Nc2nc3ccccc3s2)cc1 (centres undefined) ?
KCNQ2 inh: inactive

How did C=CS(=O)(=O)c1sc(Cl)c(N2CCOCC2)c1[N+](=O)[O-] do in these assays?
KCNQ2 inh: -6.79*; KCNQ2 enhance: -6.79; Kir21 confirm: 19.5%*; HEK293 ctr: 48.5%*

What do the screens show for `CCCCn1c(-c2csc3ccccc23)n[nH]c1=S`?
KCNQ2 inh: inactive; KCNQ2 enhance: 0.12

What do the screens show for `C=CCn1c(SCc2cccc3ccccc23)nnc1-c1cccnc1`?
KCNQ2 inh: inactive; Kir21 confirm: 45.0%*; HEK293 ctr: inactive
